Bioassay records (PubChem)
Rows were chosen to be rich in hits. Some 1.2% of all compounds tested hit in one or more screens of this group.
RGS16-Gao HTS: modulates binding between human RGS16 and Galphao; O15492+P09471; bead-based flow cytometry RGS16-Galphao binding, fluorescence; actives lie on both sides; binding response (% of control), % at 10 µM; 220,000 compounds, 0.38% hits; call rule not given here;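 further: Galphao activated by GDP with aluminum fluoride before binding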
Target sequence (O15492 whole entry, looked up): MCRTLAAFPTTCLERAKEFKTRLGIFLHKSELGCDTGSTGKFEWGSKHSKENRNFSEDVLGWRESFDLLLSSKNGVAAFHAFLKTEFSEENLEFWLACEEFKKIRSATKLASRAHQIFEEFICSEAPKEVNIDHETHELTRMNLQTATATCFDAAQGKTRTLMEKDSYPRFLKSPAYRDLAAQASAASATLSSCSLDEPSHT
Target sequence (P09471 whole entry, looked up): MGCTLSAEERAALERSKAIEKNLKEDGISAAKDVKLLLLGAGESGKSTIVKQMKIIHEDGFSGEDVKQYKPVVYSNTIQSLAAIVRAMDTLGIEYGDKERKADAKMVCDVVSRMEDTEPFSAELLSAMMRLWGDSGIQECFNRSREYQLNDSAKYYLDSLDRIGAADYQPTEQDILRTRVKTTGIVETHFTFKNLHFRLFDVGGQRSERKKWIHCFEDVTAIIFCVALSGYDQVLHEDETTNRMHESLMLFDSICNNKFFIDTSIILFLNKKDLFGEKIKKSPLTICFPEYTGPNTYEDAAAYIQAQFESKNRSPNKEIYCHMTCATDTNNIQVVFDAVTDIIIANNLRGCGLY
RGS8-Gao reg: modulates binding of RGS8 to human Galphao; multiplexed bead flow cytometry; actives lie on both sides; 220,000 compounds, 0.34% hits; response (percent of control binding), % at 10 µM; P09471; AID 1423; in the data active means response below about 60% or above about 140%; inactive means in between;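 further: Galphao activated as the GDP aluminium fluoride complex binding bead-coupled RGS8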
Target sequence (P09471 whole entry, looked up): as above
RGS7-Gao: modulates binding of RGS7 to human Galphao; P09471; Multiplexed bead flow cytometry; actives lie on both sides; binding response (% of control), % at 10 µM; 220,000 compounds, 0.35% hits; in the data active means binding response below about 49% or above about 150%; inconclusive means no clear call, values can overlap the other calls; inactive means in between;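 further: fluorescent Galphao held in activated GDP-AlF4 state binding bead-coupled RGS7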
Avidin bead fluor: compound fluoresces at 488/530 nm on avidin beads; compound fluorescence 488/530 nm, flow cytometry; stronger effect = higher value; fluorescence (KMESF) at 10 µM; 220,000 compounds, 0.38% hits; in the data active means fluorescence above about 47
RGS4-Gao reg: human RGS4-Galphao interaction regulation | binding response (% of control), % at 10 µM | P09471 | 220,000 compounds, 0.33% hits | Multiplexed bead flow cytometry, RGS4-Galphao binding; actives lie on both sides; in the data active means binding response below about 49% or above about 150%; inactive means in between;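 further: fluorescent Galphao activated with aluminum fluoride binding bead-coupled RGS4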
GSH fluor: compound fluoresces at 488/530 nm on GSH beads. GSH beads flow cytometry, compound fluorescence 488/530 nm; stronger effect = higher value. fluorescence (KMESF) at 10 µM. 190,000 compounds, 0.25% hits. AID 1776; in the data active means fluorescence above about 89;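 further: glutathione beads carrying GST-tagged Bcl family fusion proteins plus one bare bead set; values are compound well signal with DMSO vehicle wells as background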
* = called active by the depositor; ? = inconclusive; / = no result shown; ! = not active in a repeat.

SMILES | RGS16-Gao HTS | RGS8-Gao reg | RGS7-Gao | Avidin bead fluor | RGS4-Gao reg | GSH fluor
CCCn1c(SCC(=O)Nc2cccc(Cl)c2Cl)n[nH]c1=O | 111 | 103 | 103 | 20 | 106 | 15
CC(=O)N1CCC2(CC1)C(C#N)=C(N)OC1=C2C(=O)CC(C)(C)C1 | 103 | 99 | 109 | 51* | 103 | 12
O=C(Nc1nc2c(s1)CN(Cc1ccccc1)CC2)c1c(F)cccc1F | 103 | 102 | 98 | 25 | 101 | 32
O=C(O)c1cc(NCc2ccccc2C(F)(F)F)ccc1N1CCOCC1 | 89 | 96 | 112 | 52* | 98 | 21
CC(=O)Nc1ccc(NC(=O)c2cccc3c2-c2ccccc2C3=O)cc1 | 115 | 107 | 140 | 99* | 109 | 8
Cc1ccc(S(=O)(=O)n2nccc2-c2c(-c3ccc(Cl)cc3)noc2C)cc1 | 97 | 95 | ? | 3 | 91 | /
O=C1OC(/C=C/c2ccc(Cl)cc2)=NC/1=C/c1ccco1 | 103 | 100 | 100 | 3 | 101 | 10
COCCNC(=O)C(c1cccnc1)N(Cc1ccc(C)cc1)C(=O)Cn1nnc2ccccc21 (stereo unspecified) | 101 | 99 | 100 | 9 | 96 | 14
CC(Oc1ccccc1)C(=O)OCC(=O)NC(=O)NCc1ccco1 (stereo unspecified) | 122 | 105 | 102 | 6 | 106 | 267*
OC12CCCCC1C(c1ccc3c(c1)OCO3)N(Cc1ccc(F)cc1)CC2 (stereo unspecified) | 100 | 99 | 95 | 7 | 100 | 24
CCSc1nnc(NC(=O)c2ccc(C)o2)s1 | 105 | 105 | 105 | 48* | 103 | 17
O=C(Nc1cccc([N+](=O)[O-])c1)Nc1cccc([N+](=O)[O-])c1 | 100 | 102 | 105 | 25 | 102 | 12
NC(=O)c1ccc(N=Nc2c(-c3ccccc3)[nH]n(-c3ccccc3)c2=O)cc1 | 108 | 108 | ? | 63* | 114 | 11
Cc1ccc[n+](-c2nc3ccccc3nc2C(=C=[N-])C#N)c1 | 82 | 83 | ? | 61*! | 111 | 11
O=C(CCCN1C(=O)c2ccccc2C1=O)NC1=NCCS1 | 96 | 104 | 98 | 8 | 100 | 259*
COc1ccc2nc(Nc3nc(CSc4nnnn4-c4ccccc4)cc(=O)[nH]3)nc(C)c2c1 | 104 | 98 | 135 | 95* | 109 | 33
CC(=O)/C(C#N)=C1\NC(=O)C(Cc2ccc(C)c(C)c2)S1 (stereo unspecified) | 102 | 99 | 100 | 14 | 101 | 36
O=C1NC(=O)C(CC(=O)N(c2ccccc2)C2(C(=O)NC3CCCC3)CCCCC2)N1 (stereo unspecified) | 102 | 101 | 111 | 52* | 102 | 29
Cc1ccc(C(=O)COC(=O)CCC(=O)Nc2ccccc2Cl)cc1[N+](=O)[O-] | 127 | 114 | 100 | 7 | 101 | 13
CCOc1ccc(C2=Nn3c(nnc3-c3ccccc3OC)SC2)cc1 | 99 | 99 | 100 | 10 | 99 | 11
CC(=O)Nc1nc(CC(C)C)cc(-c2ccco2)c1C#N | 102 | 101 | 109 | 57* | 105 | 21
CCCCNC(=O)CCn1c(=O)c2ccccc2n(CC(=O)NCCc2ccc(OC)c(OC)c2)c1=O | 101 | 104 | 99 | 27 | 96 | 8
COc1ccc(OC)c(NC(=O)COC(=O)c2ccc(S(=O)(=O)N3CCOCC3)cc2)c1 | 102 | 100 | 99 | 7 | 99 | 276*
CCCc1nnc(NC(=O)c2ccncc2)s1 | -1 | 91 | 92 | 3 | 83 | 239*
N#CC(C(=O)Nc1cccc(Cl)c1)=C1Nc2ccccc2N1 | 104 | 101 | 102 | 34 | 109 | 17
SMILES | RGS16-Gao HTS | RGS8-Gao reg | RGS7-Gao | Avidin bead fluor | RGS4-Gao reg | GSH fluor
O=C(CN1CCOCC1)NCc1ccccc1 | 98 | 99 | 135 | 62* | 102 | 31
CS/C(N)=N/S(=O)(=O)c1ccc(NC(C)=O)cc1 | 87 | 84 | ? | 75* | 114 | /
Cc1cccc(Nc2cnn(C34CC5CC(CC(CC(=O)O)(C5)C3)C4)c(=O)c2Cl)c1 | 103 | 105 | 101 | 6 | 102 | 30
O=C(c1c[nH]c2ccc(S(=O)(=O)N3CCC4(CC3)OCCO4)cc2c1=O)N1CCOCC1 | 99 | 101 | 103 | 51* | 100 | 12
COCCNC(=O)c1cc2nc(-c3ccc(F)cc3)cc(C(F)(F)F)n2n1 | 91 | 98 | 102 | 10 | 97 | 15
N#Cc1ccc(COC(=O)C2CCC(=O)N2)cc1 (stereo unspecified) | 107 | 103 | 105 | 7 | 105 | 258*
O=C(CCC1CCCCC1)Nc1ccc(C(=O)c2ccncc2)cc1 | 97 | 101 | 103 | 8 | 99 | 17
O=C(NCc1cccnc1)Nc1cccc(NC(=O)NCc2cccnc2)c1 | 103 | 100 | 102 | 3 | 102 | 49
Cc1nn(-c2ccccc2)c(Cl)c1C(=O)NCCN(C)C | 102 | 99 | 94 | 5 | 97 | 22
COc1cc([N+](=O)[O-])ccc1NC(=O)CSc1nccn1C | 102 | 101 | 101 | 9 | 100 | 14
CCN1CCN(S(=O)(=O)c2cc(C(=O)O)ccc2Cl)CC1 | 101 | 98 | ? | 58* | 124 | /
Cc1ccc(NC(=O)Cn2cccc2C2=NC(c3ccccc3)CO2)cc1C (stereo unspecified) | 114 | 105 | 96 | 14 | 101 | 21
Cn1c(=O)c2c(ncn2CC(=O)Nc2ccccc2N2CCOCC2)n(C)c1=O | 103 | 100 | 122 | 67* | 106 | 26
CCOC(=O)c1ccc[n+](CC(=O)c2ccc(OC)cc2)c1 | 106 | 101 | 105 | 5 | 99 | 10
CCOC(=O)c1c(C)[nH]c(C(=O)Cn2nnc(-c3ccccc3)n2)c1C | 104 | 98 | 105 | 18 | 105 | 265*
O=C(O)CCC(=O)Nc1ccccc1C(=O)NCCc1ccccc1 | 44 | 82 | 95 | 8 | 95 | 3
CCC(C)[C@@H](N)C(=O)N/N=C/c1cccc2nccnc12 (stereo partly specified) | 98 | 101 | ? | 9 | 103 | /
COCCNC(=O)C1c2ccccc2C(=O)N(CCOC)C1c1ccc(F)cc1 (stereo unspecified) | 103 | 101 | 104 | 48* | 100 | 26
O=C(/C=C/c1ccco1)OCC1CCCN2CCCCC12 (stereo unspecified) | 116 | 104 | 95 | 9 | 97 | 22
O=S(=O)(CCc1ccccc1)/N=C/c1cccs1 | 124 | 98 | 118 | 51* | 118 | 17
Cc1cc(Br)c2c(c1)C(O)(N1CCCCC1C)C(=O)N2 (stereo unspecified) | 96 | 99 | 101 | 4 | 100 | 14
O=C(COC(=O)Cc1cccc(C(F)(F)F)c1)Nc1ccc2c(c1)OCCO2 | 92 | 93 | 81 | 14 | 87 | 9
CCOc1ccc(NC(=O)CC)cc1 | 107 | 105 | ? | 10 | 106 | 21
O=[N+]([O-])c1cc(Cl)cc(/C=N/Nc2nc3ccccc3s2)c1O | 102 | 104 | 102 | 12 | 99 | 26
COc1ccc(NC(=O)CSc2ccc(NC(C)=O)cc2)cc1S(=O)(=O)N1CCCCC1 | 105 | 100 | 133 | 74* | 136 | 23
CCOC(=O)C1CCCN(C(=O)c2cc(Nc3ccc(OC)cc3)nc3ccccc23)C1 (stereo unspecified) | 106 | 101 | 116 | 51* | 108 | 16
